# RecA intein inh – Mtb RecA intein splicing inhibitors, primary screen, biochemical, fluorescence, HTS; Protein RecA (Mycobacterium tuberculosis (strain ATCC 25618 / H37Rv)), P9WHJ3; inhibition, % (test concentration not listed); actives 0.75% (n = 290,000); cell-free RecA intein splicing; AID 2221, 2009; in the data active = inhibition above about 30%;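 note: 0% = vehicle wells and 100% = reference inhibitor control wells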
# Mtb FBA inh – Mtb FBA enzyme inhibitors, primary screen, biochemical, fluorescence, strain H37Rv; purified M. tuberculosis FBA, fluorescence read-out; inhibition, % at 1 µM; actives 2.3% (n = 360,000); in the data active = inhibition above about 27%;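 note: 0% = vehicle and 100% = reference inhibitor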
# Target sequence (P9WQA3 whole entry, looked up): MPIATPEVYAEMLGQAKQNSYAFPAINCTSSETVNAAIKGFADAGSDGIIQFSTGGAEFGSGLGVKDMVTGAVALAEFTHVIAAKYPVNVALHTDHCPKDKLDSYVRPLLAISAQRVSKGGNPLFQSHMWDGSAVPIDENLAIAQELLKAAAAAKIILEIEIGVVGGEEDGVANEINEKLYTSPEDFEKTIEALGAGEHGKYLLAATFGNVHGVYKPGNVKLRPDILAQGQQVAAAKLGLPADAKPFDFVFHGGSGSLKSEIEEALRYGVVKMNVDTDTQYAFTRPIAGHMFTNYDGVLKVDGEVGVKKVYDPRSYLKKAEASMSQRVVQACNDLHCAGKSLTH
# GDH-TPI counter – GDH-TPI coupling enzyme inhibitors, primary screen, artefact control for M. tuberculosis FBA inhibitor project, biochemical, absorbance, full deck | GDH-TPI coupled enzyme counterscreen, NADH absorbance | inhibition, % at 4.8 µM | actives 1.2% (n = 360,000) | AID 588335, 2011;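 note: 0% = DMSO wells and 100% = wells lacking the enzyme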
# SARS 3CLpro inh – SARS-CoV 3CLpro protease inhibitors, primary screen, biochemical, quenched FRET | recombinant SARS-CoV 3CLpro, quenched FRET peptide cleavage | inhibition, % at 6 µM | AID 1706, 2009 | Replicase polyprotein 1ab (Severe acute respiratory syndrome coronavirus), P0C6X7 | actives 0.14% (n = 290,000); in the data active = inhibition above about 12%
# CCHF vOTU inh – CCHFV vOTU protease inhibitors, primary screen, biochemical, Pep-AMC substrate, fluorescence. Crimean-Congo hemorrhagic fever virus L polyprotein viral ovarian tumor (vOTU) protease …. inhibition, % at 11.5 µM. actives 0.55% (n = 370,000). AID 651958, 2012; note: 0% = vehicle wells with enzyme and 100% = no enzyme wells
# VHR inh abs – VHR1 phosphatase inhibitors, primary screen, biochemical, absorbance, uHTS; Dual specificity protein phosphatase 3 (Homo sapiens), P51452; recombinant VHR phosphatase, pNPP absorbance; inhibition, % at 13.3 µM; actives 0.52% (n = 290,000); AID 1654, 2009; in the data active = inhibition above about 50%
# Target sequence (P51452 whole entry, looked up): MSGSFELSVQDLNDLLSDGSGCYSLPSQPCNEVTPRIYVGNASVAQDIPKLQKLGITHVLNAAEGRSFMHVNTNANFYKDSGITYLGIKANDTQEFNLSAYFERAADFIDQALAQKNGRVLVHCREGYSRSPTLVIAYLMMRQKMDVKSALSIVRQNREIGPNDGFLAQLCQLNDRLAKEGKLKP
# GFP chromo cs – counter-screen: blocks GFP chromophore formation, dose response, counter-screen, biochemical, fluorescence, homogeneous. shares compounds with RecA intein inh. cell-free GFP chromophore formation. EC50, µM. actives 83% (n = 2,100). AID 434968, 2010; call rule not given here
# Active calls of the source: *; nt = no result given. Sampled rows, rich in hits. Any-hit rate of the full collection: about 4.7%. Cut-off read from the data, not from the text of the source, unless noted: active = inhibition above about 30%; inactive = the rest.
SMILES,RecA intein inh,Mtb FBA inh,GDH-TPI counter,SARS 3CLpro inh,CCHF vOTU inh,VHR inh abs,GFP chromo cs
N#Cc1nc(Cc2ccccc2)oc1N1CCCC1,-1.1,1.7,-2.6,-0.3,-2.6,9.3,nt
Cc1nc2ccc(C(=O)NCCCn3ccnc3)cn2c1N(C)C(=O)CCc1ccccc1,nt,2.9,0.4,nt,-10.1,nt,nt
CC(NC(=O)/C(C#N)=C/c1ccc(Cl)c([N+](=O)[O-])c1)c1ccccc1 (stereo unspecified),62.2*,nt,nt,5.8,6.0,7.6,13.7*
CCOC(=O)C1CCCN(C(=O)c2ccc(-c3ccccc3)cc2)CC1 (stereo unspecified),nt,-2.9,4.0,nt,10.0,nt,nt
CN1CCc2nc(SCc3ccc(Cl)cc3)c(C#N)c(-c3cccs3)c2C1,60.2*,nt,nt,-0.6,13.8,nt,8.66*
Cn1c(-c2ccsc2)c(-c2cccs2)c2cc(-c3ccc4[nH]ccc4c3)ccc21,nt,6.1,29.0,nt,12.5,nt,nt
COc1ccc(N2C(=O)C(Cl)=C(N3CCOCC3)C2=O)cc1,74.2*,-1.8,18.6,-2.5,-11.1,1.0,8.7*
CCc1nnc(NS(=O)(=O)c2ccc(NC(=S)NC(=O)/C=C/c3ccc(C(C)C)cc3)cc2)s1,36.0*,-4.1,31.7*,6.8,nt,13.7,13.2*
Cc1ccc(OC(=O)c2ccncc2)c(C)c1,1.0,-5.7,-13.4,3.0,-2.7,7.4,nt
OC[C@H]1O[C@@H](Oc2ccc(O)cc2)[C@H](O)[C@@H](O)[C@@H]1O,nt,-0.8,-5.7,nt,-2.7,nt,nt
COc1ccc(C=C(C#N)C(=O)c2ccccc2)cc1,nt,nt,nt,nt,6.4,nt,nt
Cc1ccc(NC(=O)C(C)OC(=O)Cn2[nH]c(=O)c3ccccc3c2=O)cc1 (stereo unspecified),-0.6,0.1,13.1,nt,-10.4,nt,nt
CC(=O)Nc1cc(OC(=O)c2ccco2)cc(OC(=O)c2ccco2)c1,53.6*,0.6,-7.5,5.2,-0.6,7.1,7.42*
O=C1CC(NC(=O)C(F)(F)F)=NN1c1ccccc1,89.9*,3.7,-1.3,2.4,17.5,16.9,16.5*
Cc1ccc(SCc2[nH]nc3c2C(c2ccc(C)o2)C(C#N)=C(N)O3)cc1 (stereo unspecified),36.5*,0.5,3.5,-1.3,-6.1,-11.5,>12
CCCC(=O)OCCNc1cc(SCc2ccco2)c2nonc2c1[N+](=O)[O-],79.1*,-6.4,9.0,5.5,9.9,-0.3,8.57*
O=C(N/N=C/c1ccc(O)c(O)c1)c1ccc(CSc2cccc3cccnc23)cc1,-2.6,4.9,19.1,-2.6,10.1,14.6,nt
CCCC(=O)OCCNc1cc(Sc2nccn2C)c2nonc2c1[N+](=O)[O-],90.2*,-6.8,1.9,-1.2,27.2,10.4,3.88*
CCNC(=O)c1ccccc1-c1nc(-c2ccccc2)no1,30.1*,0.0,-3.1,-2.1,11.8,15.5,>38
CC1=NN(c2ccccc2)C(=O)C1=Cc1ccccc1,nt,-2.2,0.9,nt,17.3,nt,nt
CCCCCC(=O)O[C@]1(C(C)=O)CC[C@H]2[C@@H]3CCC4=CC(=O)CC[C@]4(C)[C@H]3CC[C@@]21C,32.9*,-0.5,0.5,0.0,17.0,-6.8,>38
Cc1[nH]n(-c2ccccc2)c(=O)c1C(C[N+](=O)[O-])c1ccc(Cl)cc1 (stereo unspecified),81.9*,1.0,0.8,-1.5,21.8,10.5,15.2*
COC(=O)[C@H]1C[C@@]2(O)CN(S(=O)(=O)c3ccc(C)cc3)C[C@@]2(OC(=O)NC2CCCC2)C[C@H]1C(=O)OC,nt,4.8,7.5,nt,17.5,nt,nt
Cc1[nH]n(-c2ccccc2)c(=O)c1Sc1ccc(Cl)cc1,57.3*,-6.9,8.3,-1.9,3.0,17.6,20*
Cc1cc(C)cc(OC(=O)CS(=O)c2ccc(C(F)(F)F)cc2[N+](=O)[O-])c1 (stereo unspecified),43.0*,-1.5,3.7,-3.2,8.8,27.3,6.33*
SMILES,RecA intein inh,Mtb FBA inh,GDH-TPI counter,SARS 3CLpro inh,CCHF vOTU inh,VHR inh abs,GFP chromo cs
Cc1cc(C(=O)CCl)c(C)n1CCc1ccc(Cl)cc1,61.8*,3.8,3.2,11.0,-1.3,-2.7,21.2*
O=c1[nH]c(/C=C/c2cccnc2)c([N+](=O)[O-])c(=O)[nH]1,40.8*,3.3,17.2,-0.8,2.1,2.5,>38
Cc1cc(C)c(C)c(S(=O)(=O)Nc2ccccc2N2CCOCC2)c1C,nt,-1.9,0.5,nt,8.8,nt,nt
CCN(CC)CCNC(=O)c1ccc(NC(=O)c2ccc(-n3cncn3)c([N+](=O)[O-])c2)cc1,nt,1.8,8.4,nt,4.3,nt,nt
COC(=O)c1oc(-c2ccccc2)nc1C,-3.9,3.2,0.9,4.3,2.5,-1.1,nt
O=C(CSc1nnc(CNC(=O)c2c(F)cccc2F)o1)NCc1ccc(F)cc1,3.4,-0.5,1.4,1.8,-4.3,-25.4,nt
CCOc1ccc(N2C(=O)/C(=C\c3ccc(O)c(OC)c3)S(=O)(=O)C2c2cccc([N+](=O)[O-])c2)cc1 (stereo unspecified),88.2*,-16.0,10.4,3.1,6.6,15.4,2.45*
O=C(Oc1ccc(N2C(=O)CCC2=O)cc1)c1ccco1,30.5*,-2.4,3.8,8.6,-0.5,1.4,0.606*
OCCN1CN(c2ccccc2)C(=S)N(c2ccccc2)C1,nt,nt,nt,nt,-7.0,nt,nt
CCC(C(=O)Nc1ccccc1N1CCCC1)c1ccccc1 (stereo unspecified),3.6,1.7,-4.5,2.7,9.3,1.2,nt
N#CC(C#N)=C(Nc1ccc(F)cc1)SCc1cccc(Br)c1,55.3*,-5.0,19.4,-0.7,6.2,-11.7,4.72*
CCCc1[nH]nc2c1C(c1cc(OC)cc(OC)c1)C(C#N)=C(N)O2 (stereo unspecified),44.4*,2.4,1.4,10.6,-3.5,35.8,3.96*
N=c1n(Cc2ccccc2)c2ccccc2n1CC(O)COc1ccc(Cl)cc1Cl (stereo unspecified),31.9*,-6.8,-2.2,-2.1,24.6,21.7,>38
COC(=O)C(C#N)C(c1cccnc1)c1c(C)[nH][nH]c1=O (stereo unspecified),85.3*,-2.3,-11.1,-3.7,4.7,1.4,7.79*

# Screening results from PubChem BioAssay.
